Compounds without any hit were thinned out: in the full panel of roughly 83,000, 20% have a hit.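 Method: cells in 96-well plates; compound added at one concentration; 48 h incubation; percent growth measured; values under 10 scored active.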 A number with no mark means an inactive call. Calls of active or inactive are those of the source.
system: HCC-2998 colon; assay: NCI-60 one-dose screen, 48 h (100 = growth as untreated, 0 = no growth, -100 = all killed); conditions: 10 µM unless noted
Protocol: Growth inhibition of the HCC-2998 human tumor cell line is measured as a screen for anti-cancer activity. Cells are grown in 96 well plates and exposed to the test compound for 48 hours. Compounds are tested at a single concentration, which is 10^-5 M for most compounds. The reported endpoint is percent growth (GI% or GIPRCNT), where numbers from 0 - 100% represent growth inhibition, and numbers from -100% - 0 represent cell death. For example, a value of 40 represents 60% growth inhibition. A value of 0 means no net growth occurred over the course of the experiment. A value of -40 indicates 40% of cells at the beginning of the experiment died by the end of the experiment. A value of -100 means all cells are dead at the end of the experiment.
NCI-60 Human Tumor Cell Lines Screen was performed using the standard one-dose NCI protocol, which is described in more detail at https://dtp.cancer.gov/discovery_development/nci-60/default.htm.
Compounds with GIPRCNT values below 10 were considered active. Activity score was based on GIPRCNT using the following formula: […]
Score is 0 for GIPRCNT values of 100 or above, 50 for GIPRCNT values of 0, and 100 for GIPRCNT values of -100.

With `CCC(=O)C1C(=O)c2ccccc2C1=O` as the compound, how does the growth read?
Its growth is 106%.

For `CC(=O)Oc1c(Cl)cccc1-c1ccccc1`, which growth is on record?
The growth was 102%.

Which growth does the source give for `CC(=O)N=c1ccc2nc3c(cc(N)c4ccccc43)oc-2c1` here?
Its growth is -4.32% (active).

With `Cc1ccc(NCN2C(=O)c3ccccc3C2=O)c(C)n1` as the compound, how does the growth read?
Its growth is 106%.

How did the growth turn out when `COc1ccc(C2CCCCC2=O)cc1` (stereo not given) was run?
The growth was 107%.

`C(=C\c1ccncc1)/c1ccncc1` was tested. Which growth did it give?
Its growth is 99.3%.

For `O=C1C=Cc2ccccc2/C1=C/c1[nH]c(=O)[nH]c1O`, which growth is on record?
The growth was 54.1%.

For `Nc1nnc2cc(F)ccc2n1`, which growth is on record?
The growth was 103%.

For `CC(c1ccccc1)N1C(=O)CSC1=S` (stereo not given), which growth is on record?
Its growth is 53.2%.

Which growth does the source give for `OCc1cccnc1` here?
Its growth is 107%.

`CCC1CCC(C)NC1` (stereo not given) was tested. Which growth did it give?
Its growth is 106%.

`CCC12OC(COc3ccccc3)CN1CCN2c1ccccc1` (stereo not given) was tested. Which growth did it give?
Its growth is 115% [100 µM].

Which growth does the source give for `COc1cc(OC)c(NC(=O)C(Sc2nc(C)cc(C)c2C#N)c2ccccc2)cc1Cl` (stereo not given) here?
Its growth is 111%.

For `CC(=O)c1cccc(O)c1`, which growth is on record?
The growth was 110%.

`c1ccc(Oc2c3ccccc3nc3ccccc23)cc1` was tested. Which growth did it give?
The growth was 20.9%.

With `Oc1ccc2ccccc2c1CN1CCOCC1` as the compound, how does the growth read?
Its growth is 105%.

How did the growth turn out when `COc1cccc(C(=O)O)c1OC` was run?
Its growth is 98.6%.

`N#CC1(O)CCCCC1` was tested. Which growth did it give?
The growth was 93.3%.

With `Cc1ccc(C(C)C)c(OCC(=O)O)c1` as the compound, how does the growth read?
Its growth is 106%.

With `CC(C)(N)CO[C@H]1C[C@H]2CC[C@@]1(C)C2(C)C` as the compound, how does the growth read?
The growth was 102%.

`Cc1ccc(/C=N/NC(N)=S)s1` was tested. Which growth did it give?
Its growth is 113%.

Which growth does the source give for `CCCC(=O)c1cccs1` here?
Its growth is 99.8%.

Which growth does the source give for `NNC(=O)c1ccccc1N` here?
The growth was 112%.

How did the growth turn out when `Nc1cc2ccccc2c(O)c1O` was run?
The growth was 113%.

How did the growth turn out when `CC(C)(C)CC1(C)NC(=O)NC1=O` (stereo not given) was run?
The growth was 113%.

How did the growth turn out when `N#Cc1ccc2nc[nH]c2c1` was run?
The growth was 110%.

How did the growth turn out when `Clc1ccc(/C=C/c2ccccn2)cc1` was run?
The growth was 111%.

`NNc1ncnc2nc[nH]c12` was tested. Which growth did it give?
Its growth is 78%.

With `O=C(OCC1CCCO1)c1ccc([N+](=O)[O-])cc1` (stereo not given) as the compound, how does the growth read?
The growth was 117%.

`N#Cc1ccc(OC(=O)Nc2cc(Cl)cc(Cl)c2)cc1` was tested. Which growth did it give?
The growth was -8.43% [100 µM] (active).

How did the growth turn out when `CCC(C)C1CCC(O)CC1` (stereo not given) was run?
The growth was 107%.

With `CC(=O)N(CCCCCCN(C(C)=O)C(C)=O)C(C)=O` as the compound, how does the growth read?
Its growth is 114% [100 µM].

How did the growth turn out when `COc1cccc(C(=O)NNC(=O)c2cccc3ccccc23)c1` was run?
The growth was 102%.

With `c1cc(CNCCNCc2ccncc2)ccn1` as the compound, how does the growth read?
The growth was 102%.

With `CCOC(=O)/C(C#N)=C\c1c[nH]c2ccccc12` as the compound, how does the growth read?
The growth was 108%.

For `Cc1ccc(N2C(=O)c3cccc4c(N)c(S(=O)(=O)O)cc(c34)C2=O)cc1`, which growth is on record?
The growth was 104%.

Which growth does the source give for `O=C(NC1CCCCC1)c1ccc(Cl)cc1` here?
Its growth is 106%.

With `S=c1nc(-c2ccccn2)c(-c2ccccn2)n[nH]1` as the compound, how does the growth read?
Its growth is 99.5%.

`NCC(O)C(O)C(O)C(O)CO` (stereo not given) was tested. Which growth did it give?
Its growth is 99.1%.

`C=CCN1CCCC1=O` was tested. Which growth did it give?
Its growth is 128%.
